Hit rate of the full screen: of about 310,000 compounds, about 14,000 (4.5%) showed an effect of 50% or more. The effect is printed as a negative number. Only a selection was taken, and strong results are over-represented in it overall.
What follows are molecules tested against human ether-à-go-go-related gene (hERG) potassium channel (human, UniProt Q12809) (assay: primary screen, population patch clamp on CHO cells stably expressing hERG; higher = less effect of the substance).
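Note: peak tail current of the secondary pulse compared with the same well before compound.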

human ether-à-go-go-related gene (hERG) potassium channel, sequence (Q12809 whole entry, looked up): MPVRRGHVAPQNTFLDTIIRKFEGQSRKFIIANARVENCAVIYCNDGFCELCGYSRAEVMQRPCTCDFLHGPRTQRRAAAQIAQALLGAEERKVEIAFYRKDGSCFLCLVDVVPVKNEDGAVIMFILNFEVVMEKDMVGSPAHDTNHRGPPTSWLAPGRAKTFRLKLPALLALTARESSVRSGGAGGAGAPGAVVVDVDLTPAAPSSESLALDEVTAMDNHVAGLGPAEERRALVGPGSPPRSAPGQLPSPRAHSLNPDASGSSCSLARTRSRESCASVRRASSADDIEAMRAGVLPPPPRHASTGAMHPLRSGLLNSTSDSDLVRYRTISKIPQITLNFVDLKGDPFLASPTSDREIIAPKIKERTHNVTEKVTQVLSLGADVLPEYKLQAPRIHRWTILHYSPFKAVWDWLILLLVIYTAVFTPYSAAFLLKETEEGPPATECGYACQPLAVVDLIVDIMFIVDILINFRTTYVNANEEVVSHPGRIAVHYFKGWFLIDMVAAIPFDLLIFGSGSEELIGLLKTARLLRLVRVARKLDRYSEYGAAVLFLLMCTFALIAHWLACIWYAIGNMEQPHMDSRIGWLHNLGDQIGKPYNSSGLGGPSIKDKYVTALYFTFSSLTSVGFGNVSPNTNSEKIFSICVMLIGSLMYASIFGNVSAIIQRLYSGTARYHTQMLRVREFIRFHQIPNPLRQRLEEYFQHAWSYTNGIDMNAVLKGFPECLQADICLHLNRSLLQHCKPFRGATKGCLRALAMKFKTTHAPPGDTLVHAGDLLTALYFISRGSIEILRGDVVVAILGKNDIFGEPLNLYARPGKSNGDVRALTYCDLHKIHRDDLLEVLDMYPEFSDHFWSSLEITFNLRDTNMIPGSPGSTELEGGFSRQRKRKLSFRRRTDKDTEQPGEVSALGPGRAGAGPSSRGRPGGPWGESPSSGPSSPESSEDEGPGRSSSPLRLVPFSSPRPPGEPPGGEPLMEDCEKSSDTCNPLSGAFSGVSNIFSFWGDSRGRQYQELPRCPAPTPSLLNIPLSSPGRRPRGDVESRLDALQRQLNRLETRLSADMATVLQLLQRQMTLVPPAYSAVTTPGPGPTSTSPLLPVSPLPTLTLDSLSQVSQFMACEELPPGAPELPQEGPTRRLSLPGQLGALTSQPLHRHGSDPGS

Row | Compound | hERG current change (%, negative = inhibition) at 10uM [%]
1 | COc1ccc(-c2sc(NC(=O)c3ccc(C)cc3)nc2-c2ccc([N+](=O)[O-])cc2)cc1 | 9.66
2 | COc1cc(CN2CCC(CO)(CCOc3ccccc3)CC2)cc(OC)c1 | -67.3
3 | O=[N+]([O-])c1ccc(N2CCCCC2)cc1 | -16.5
4 | CC(=O)c1cccc(NC(=S)NC(=O)c2ccc(C)cc2)c1 | 22.4
5 | O=c1c2c(nc3nc(NCc4ccc(Cl)cc4)[nH]n13)CCC2 | 23.2
6 | CCN(CC)S(=O)(=O)c1ccc(C)c(NC(=O)Cn2cnc3cc([N+](=O)[O-])ccc3c2=O)c1 | -55.7
7 | CS(=O)(=O)NC1CCN(Cc2ccccc2)CC1 | -2.95
8 | c1csc(CNc2ncnc3sccc23)c1 | -20.3
9 | O=C(NCc1ccc2c(c1)OCO2)c1ccncc1 | -12.6
10 | FC(F)(F)c1ccccc1NC(=S)N1CCN(c2ccccn2)CC1 | 5.12
11 | COc1ccc(C(=O)OCC(=O)NCCN2C(=O)CSC2=O)cc1 | -1.03
12 | CCN(CC(=O)NCc1ccc(F)cc1)S(=O)(=O)c1ccc(C)cc1 | -43.6
13 | Cl.c1ccc(CSCc2cn3ccccc3n2)cc1 | 2.98
14 | CCOC(=O)C1CCN(S(=O)(=O)c2ccc3[nH]c(=O)oc3c2)CC1 | -30.9
15 | CCCN(CCC)CCCOC(=O)c1ccc(Cl)cc1Cl.Cl | -70.1
16 | COc1ccc(CCNC(=O)c2cccc(S(=O)(=O)N3CCOCC3)c2)cc1OC | 1.15
17 | O=C(Oc1ccc(Br)cc1)c1cccnc1 | 4.3
18 | Cn1c(SCC(=O)NC2CC2)nnc1-c1ccco1 | 9.16
19 | O=C(NCC(c1cccnc1)N1CCN(c2ccc(F)cc2)CC1)c1ccccc1 (centres unmarked) | -40.2
20 | COc1ccccc1C(=O)Nc1c(C(=O)N2CCN(C)CC2)oc2ccccc12 | -45.2
21 | O=C(COC(=O)CCSc1ccccc1Cl)NCc1ccco1 | 6.44
22 | CC(C)CN(C(=O)CN(C)C(=O)Cc1ccccc1Cl)c1c(N)n(CC(C)C)c(=O)[nH]c1=O | 20.7
23 | O=C(Cc1ccccc1)NCC(=O)N/N=C/c1ccc(C(=O)O)cc1 | 12.3

Row | Compound | hERG current change (%, negative = inhibition) at 10uM [%]
24 | COc1cccc(C2CC(c3cccc(NS(C)(=O)=O)c3)=NN2C(=O)c2ccccc2)c1OC (centres unmarked) | -40.5
25 | O=C(CNC(=O)c1ccc(S(=O)(=O)N2CCCC2)cc1)N/N=C/c1ccc(Cl)cc1Cl | -3.34
26 | COc1ccccc1C1CC(c2ccc(Cl)cc2Cl)Nc2nc(N)nn21 (centres unmarked) | -44.7
27 | CC1CC(C)CN(CCCNC(=O)Cn2ncc3c([nH]c4ccccc43)c2=O)C1 (centres unmarked) | -18
28 | CNC(=S)N(Cc1ccc(OC)cc1)Cc1cc2cc(C)ccc2[nH]c1=O | 18
29 | CCOC(=O)C1(CC2CCCCO2)CCN(Cc2nc3ccccc3[nH]2)CC1 (centres unmarked) | -19.5
30 | COc1ccc(CCNC(=O)COC(=O)C2COc3ccccc3O2)cc1 (centres unmarked) | -0.23
31 | CN(c1ccc(OCC(=O)N2CCCCC2)cc1)S(=O)(=O)c1cccs1 | -11.2
32 | O=C(Nc1ccc(Cl)cc1C(=O)N1CCCC1)c1cccc([N+](=O)[O-])c1 | -12
33 | c1ccc(CN2CCC(Nc3nc(-c4cccnc4)nc4ccccc34)CC2)cc1 | -80.5
34 | CC(Oc1cccc(Cl)c1)C(=O)Nc1ccc([N+](=O)[O-])cn1 (centres unmarked) | -62.2
35 | Cn1c(CN2CCN(S(C)(=O)=O)CC2)nc2cc([N+](=O)[O-])ccc21 | -0.37
36 | COc1ccc(-c2coc3c(CN4CCCCC4C)c(O)ccc3c2=O)cc1 (centres unmarked) | -39.4
37 | COc1ccccc1-n1ccnc(SCC(=O)NCc2ccccc2Cl)c1=O | 8.39
38 | Cc1ccc(S(=O)(=O)n2nc(C)c(Br)c2C)c(C)c1C | 20.8
39 | Cn1c(=O)n(Cc2ccco2)c(=N)c2c3c(sc21)CCC3 | -64.8
40 | COc1ccc(NC(=S)N2CCN(C(=O)c3ccco3)CC2)cc1OC | 14.6
41 | CCOC(=O)C1CCN(Cc2ccc(OCc3ccccc3)c(OC)c2)CC1.O=C(O)C(=O)O | -19.3
42 | CC(C)c1nc2ccc(NC(=O)C34CC5CC(CC(C5)C3)C4)cc2[nH]1 | 4.9
43 | NC(=O)CC(NC(=O)Cc1ccc(Cl)cc1)c1ccc(NC2CCN(Cc3ccccc3)CC2)c([N+](=O)[O-])c1 (centres unmarked) | -18.5
44 | Cc1c(C)n(C)c2ccc(C(=O)NCCCN3CCCCC3)cc12 | -17.2
45 | Cn1c(=NCC(O)COc2ccccc2)sc2ccccc21 (centres unmarked) | -42.7
46 | Cc1ccc(CNC(=O)c2oc3ccc(S(=O)(=O)N4CCC5(CC4)OCCO5)cc3c2C)cc1 | -3.35

Row | Compound | hERG current change (%, negative = inhibition) at 10uM [%]
47 | Cc1ncc(CN2CCC(N3CCC(C(=O)N4CCCC4)CC3)CC2)s1 | -18.1
48 | Cn1c(C(=O)N2CCN(c3ccc(Cl)cc3)CC2)cc2c(=O)[nH]c3ccccc3c21 | -114
49 | Fc1cccc(Cl)c1-c1nnc2ccc(C(F)(F)F)cn12 | 10.9
50 | Nc1ncc(Br)cc1S(=O)(=O)NCCC(=O)N1CCN(c2ccccn2)CC1 | -55.4
51 | Cc1nn(S(=O)(=O)c2cccc([N+](=O)[O-])c2)c(C)c1Br | 10.7
52 | CCOC(=O)c1sc(=S)n(-c2ccccc2Cl)c1C | -13.8
53 | OC1(c2ccc(Cl)cc2)CCN(Cc2cn[nH]c2-c2ccccc2)CC1 | -77.7
54 | Cc1ccccc1NC(=O)C(C)N1C(=O)c2ccccc2C1=O (centres unmarked) | 14.7
55 | CC(C)(C)C(=O)NC(=S)NNC(=O)c1sc2ccccc2c1Cl | 5.79
56 | Cc1cc(C)nc(-n2nc(C)cc2NC(=O)CNC2CCCCC2)n1 | -52.4
57 | CCCC(=O)NCCc1nc2cc([N+](=O)[O-])ccc2n1C | -16.4
58 | CCN(CC)C(=O)COc1cc(C)c(Cl)c(C)c1 | -5.91
59 | Cc1oc(-c2cccs2)nc1CN1CCN(Cc2ccc(F)c(F)c2)C(CCO)C1 (centres unmarked) | -47.2
60 | O=C(Cn1cncn1)N/N=C/c1cccc(Cl)c1 | 16.3
61 | O=C1C2CCCCN2C(=O)N1CCCCN1CCN(c2ccc([N+](=O)[O-])cc2)CC1 (centres unmarked) | -75.8
62 | O=c1nc2ccccc2c2n1CC(CN1CCN(c3ccccc3F)CC1)N2 (centres unmarked) | -50.3
63 | COC(=O)c1ccc(NC(=O)c2ccc3nsnc3c2)cc1 | 4.15
64 | CSc1ccc(/C=C(\NC(=O)c2ccccc2)C(=O)NCCN2CCOCC2)cc1 | -63.7
65 | CC(=O)c1ccc(N2CCN(C(=O)c3nn(Cc4ccccc4)c(=O)c4ccccc34)CC2)cc1 | -75.1
66 | COC(=O)C(NC(=O)CSc1nc(N)cc(=O)[nH]1)c1ccccc1 (centres unmarked) | 18.3
67 | COc1cccc(C2CC(c3ccc(NS(C)(=O)=O)cc3)=NN2C(=O)c2ccccc2)c1OC (centres unmarked) | -64.4
68 | COc1cc(C(=O)Nc2ccccc2N2CCN(S(C)(=O)=O)CC2)cc(OC)c1OC | -29.9
69 | COC(=O)c1ccccc1NC(=O)CN1CCOCC1 | 5.86

Row | Compound | hERG current change (%, negative = inhibition) at 10uM [%]
70 | O=C(Nc1sc2c(c1C(=O)O)CCCCC2)c1cccnc1 | 16.7
71 | CC(C)Oc1cccc(NC(=O)c2cnccc2C(F)(F)F)c1 | -0.311
72 | O=C(c1ccc(Cl)c(S(=O)(=O)N2CCCC2)c1)N1CCN(c2ccccn2)CC1 | -31.3
73 | COc1ccc(OC)c(CCNC(=O)Cn2ccc3cc(S(=O)(=O)N4CCCC4)ccc32)c1 | -13.9
74 | CCS(=O)(=O)Nc1ccc(C2=NN(S(=O)(=O)CC)C(c3cccs3)C2)cc1 (centres unmarked) | -9.32
75 | CCOC(=O)C1C(=O)C=C(c2ccc([N+](=O)[O-])cc2)CC1c1ccccc1 (centres unmarked) | -63.5
76 | COc1ccccc1NC(=O)CSc1nc2nc(C)cc(C)c2c(=O)[nH]1 | 4.82
77 | Cc1cc(OCC(=O)NCc2ccccn2)c2c(C)c(C)c(=O)oc2c1 | -11.2
78 | O=C(NNS(=O)(=O)c1ccc([N+](=O)[O-])cc1)c1ccc([N+](=O)[O-])cc1 | 28.6
79 | COC(=O)c1ccc(OCC(O)CNC2CCCC2)cc1.Cl (centres unmarked) | 13.3
80 | Cc1cc(-c2ccco2)n(CC(=O)NCc2ccco2)n1 | 8.48
81 | Cn1c(=O)c(=O)n(C)c2cc(S(=O)(=O)CCC(=O)Nc3ccc(F)cc3)ccc21 | -2.6
82 | CCCCSCCCNC(=O)c1cn(CC)c2ccc(S(=O)(=O)N3CCOCC3)cc2c1=O | -44.9
83 | CCOC(=O)N1CCN(c2nc(-c3ccc(Cl)cc3)cs2)CC1 | -8.2
84 | CCCn1nnnc1NCc1ccc(N(C)C)cc1 | 1.95
85 | O=C(CN1CCCC1)Nc1ccc(NC(=O)Nc2ccccc2)cc1 | 6.42
86 | CCOC(=O)[C@H]1[C@H]2COc3ccc(C)cc3[C@@H]2N2C(=O)CN(CC3CCCO3)C(=O)[C@@]12C (some centres unmarked) | 7.72
87 | COc1ccc(OC)c(NC(=O)N2CCCC(C(=O)c3ccccc3OC)C2)c1 (centres unmarked) | 5.87
88 | CC(=O)Nc1ccc(N2CCN(Cc3ccccc3)CC2)cc1 | -14.6
89 | Br.CCCCCCCCCn1ccc(=N)cc1 | -66
